# Screening data (PubChem BioAssay)
# In the library only some 1.2% were active in any assay of this set; here they are far more common.
# NTR1 agonist: agonists of human NTR1, primary screen, imaging, U2OS cells, beta-arrestin-GFP, high content. Neurotensin receptor type 1 (Homo sapiens), P30989. activation, % at 20 µM. AID 493036, 2011. actives 0.17% (n = 330,000). NTR1-U2OS beta-arrestin-GFP spot imaging, agonist mode;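 active = activation at or above 40% of the spot to cytoplasm intensity ratio, with at least 20 cells analyzed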
# Platelet DG rel: inhibitors of platelet dense granule secretion, primary screen, cell-based, MLPCN, human platelets; human platelet-rich plasma, SFLLRN dense granule ATP release, luminescence; inhibition, %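 (compounds screened at 7.5 µM in platelet-rich plasma)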; actives 0.22% (n = 300,000); AID 1663, 2009;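 active = mean replicate score, as percent of positive control, at or above 50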
# GRK2 inh: compounds blocking aptamer binding on GRK2 – biochemical, human GRK2, bead flow cytometry, HTS, primary screen | Beta-adrenergic receptor kinase 1 (Homo sapiens), P25098 | FAM-aptamer displacement from GRK2 | inhibition of aptamer binding, % at 10 µM | actives 0.59% (n = 330,000) | AID 488847, 2010;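 active = inhibition of aptamer binding above 40%, roughly 3 SD of noise, on plates passing a quality check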;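 also: median bead fluorescence of bound FAM aptamer so fluorescent compounds give negative values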
# Target sequence (P25098 whole entry, looked up): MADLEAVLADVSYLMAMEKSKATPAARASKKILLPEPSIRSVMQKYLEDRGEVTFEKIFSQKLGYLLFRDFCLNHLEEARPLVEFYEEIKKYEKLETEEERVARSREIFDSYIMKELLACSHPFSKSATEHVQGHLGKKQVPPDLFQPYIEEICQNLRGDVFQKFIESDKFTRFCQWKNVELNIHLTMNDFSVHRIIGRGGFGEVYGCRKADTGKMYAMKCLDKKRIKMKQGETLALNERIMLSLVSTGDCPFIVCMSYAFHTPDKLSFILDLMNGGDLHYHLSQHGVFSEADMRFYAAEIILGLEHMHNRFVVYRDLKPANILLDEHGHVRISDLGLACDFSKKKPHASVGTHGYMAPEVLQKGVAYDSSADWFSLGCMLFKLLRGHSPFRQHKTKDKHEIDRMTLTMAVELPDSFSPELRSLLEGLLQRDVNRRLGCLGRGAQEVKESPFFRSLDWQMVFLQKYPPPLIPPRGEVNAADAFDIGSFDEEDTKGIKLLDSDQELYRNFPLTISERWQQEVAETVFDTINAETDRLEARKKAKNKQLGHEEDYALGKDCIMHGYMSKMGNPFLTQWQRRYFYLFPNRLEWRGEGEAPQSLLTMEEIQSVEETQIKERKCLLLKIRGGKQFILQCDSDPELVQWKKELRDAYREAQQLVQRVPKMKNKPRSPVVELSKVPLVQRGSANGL
# MIN6 prolif-1: inducers of MIN6 beta-cell proliferation, primary screen, ATP luminescence, uHTS; MIN6 cells proliferation, ATPlite luminescence, 48 h; cells starved in 0.2% serum; 100% = growth in 10% serum; actives 0.29% (n = 330,000); AID 2380, 2010; proliferation, % at 10 µM;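 active = compounds whose signal lies at least 3.5 SD above the mean of all wells on their plate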
# MIN6 prolif-2: inducers of beta-cell proliferation in MIN6, confirmation, MIN6 cells, mouse; 920 tested, under 10 active; ATPlite luminescence, 48 h; cells kept in 0.2% serum; scaled between 0.2% and 10% serum; shares compounds with MIN6 prolif-1; proliferation increase, % at 50 µM;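 active = proliferation increase above 40% at any of the four tested concentrations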
# Numbers stand for hits; 0 = inactive; - = not tested or not shown.
SMILES,NTR1 agonist,Platelet DG rel,GRK2 inh,MIN6 prolif-1,MIN6 prolif-2
CC1CCCC(C)N1C(=O)c1cccc2c1-c1ccccc1/C2=N/O (configuration not stated),0,-,0,5.5,0
CC(C)(C)c1ccc(C(=O)Nn2cnnc2)cc1,0,0,0,0,-
O=C(NCc1ccc2c(c1)OCO2)c1ccc(COc2cc(Cl)ccc2Cl)o1,0,0,0,0,-
COC(=O)c1ccc(SC)cn1,0,0,0,10.6,0
Cc1c(N2C(=O)c3ccc(Br)cc3C2=O)c(=O)n(-c2ccccc2)n1C,0,0,0,0,-
CCC(=O)OCc1cc(=O)oc2ccc3ccccc3c12,0,0,0,0,-
Cc1ccc(S(=O)(=O)N2CCCCC2)cc1NC(=O)C1CC1,0,-,0,0,-
O=C(Nc1ccc(S(=O)(=O)N2CCCCC2)cc1)C1CC(=O)N(c2ccccc2)C1 (configuration not stated),0,0,0,0,-
COc1ccc(OC)c(C2=Nn3c(nnc3C3CCCCC3)SC2)c1,0,0,0,9.3,0
Cc1nn(-c2ccccc2)c(C)c1C(=O)N1CCN(S(=O)(=O)c2ccccc2)CC1,0,-,0,11.5,0
Nc1ncnc2c1ncn2[C@H]1C[C@H](O)[C@@H](COP(=O)(O)O)O1,0,0,0,12.9,0
O=C1NC(=O)C2(CCc3ccccc32)N1 (configuration not stated),0,0,0,0,-
COCC(=O)Nc1sc2c(c1C(=O)OC)CCCC2,0,0,0,7.7,0
N#Cc1ccccc1S(=O)(=O)N1CCNS(=O)(=O)c2ccccc21,0,-,0,-,-
Cc1cc(C)c2c(c1)/C(=N/NC(=O)c1cc(C)oc1C)CCC2,0,0,0,0.0,0
CCN(CC)S(=O)(=O)c1ccc(N2CCCC2)c(NC(=O)CC(C)(C)C)c1,0,0,0,0,-
CCc1ccc(S(=O)(=O)Nc2ccc(Cl)cn2)cc1,0,0,0,4.9,0
COc1ccc(CS(=O)(=O)CC(C)(O)c2ccccc2Cl)cc1 (configuration not stated),0,0,0,8.9,0
CCOC(=O)C1=C(COC(=O)/C=C/c2ccc(OC)c(OC)c2)NC(=O)NC1C (configuration not stated),0,0,0,0,-
CN(C)S(=O)(=O)c1cccc(NC(=O)COC(=O)CCc2nc3ccccc3s2)c1,0,0,0,6.7,0
CCOCCCn1c(SCC(=O)Nc2ccc3[nH]c(=O)[nH]c3c2)nc2ccccc2c1=O,0,0,0,0,-
CCCC(OC(=O)CN1C(=O)COc2ccccc21)C(=O)NC1CCCC1 (configuration not stated),0,0,0,0,-
Cc1ccc(NC(=O)CCC(=O)NNC(=S)Nc2ccc(F)cc2F)cc1C,0,0,0,0,-
COc1ccc(NC(=O)CS(=O)c2ccc(F)cc2)cc1 (configuration not stated),0,0,0,12.4,0
COCCCNC(=O)C1CCN(C(=O)c2oc3cc4sc(N(C)C)nc4cc3c2C)CC1,0,0,0,0,-
SMILES,NTR1 agonist,Platelet DG rel,GRK2 inh,MIN6 prolif-1,MIN6 prolif-2
Cc1cc(C)nc(-n2nc(C)cc2NC(=O)CN2CCCC2)n1,0,0,0,0,-
CCN(C(=O)CN1CCCCC1)c1c(N)n(Cc2ccccc2)c(=O)[nH]c1=O,0,-,0,0,-
CC(=O)Nc1cccc(-c2cnc(N)c(C(=O)c3cccnc3)n2)c1,0,-,0,10.9,0
CN(C)c1ncc(CN2CCC(CO)(CCCc3ccccc3)CC2)s1,0,0,0,7.3,0
CNC(=S)Nc1ccc([N+](=O)[O-])cc1C,0,0,0,9.9,0
COCC1CCCCN1C(=O)c1ccc(OC)c(OC2CCN(C(C)C)CC2)c1 (configuration not stated),0,0,0,4.8,0
Cc1nonc1C(=O)N/N=C/c1ccccc1,0,0,0,0,-
COC(=O)c1ccc(C(=O)OC)nc1,0,0,0,0,-
Cc1cc(=O)[nH]c(SCC(=O)Nc2cccc3ccccc23)c1C#N,0,0,0,0,-
COc1ccccc1C(=O)Nc1ccc2c(c1)CCCN2C(=O)c1cccs1,0,0,0,0,-
CSc1cccc(NC(=O)CNC(=O)C2CCCCC2)c1,0,0,0,11,0
Cc1ccc(-c2cc(C(F)F)n3ncc(C(=O)N4CCCc5ccccc54)c3n2)cc1,0,0,0,7.8,0
O=C(NCc1ccco1)C(c1ccco1)N(Cc1cccs1)C(=O)Cn1nnc2ccccc21 (configuration not stated),0,-,0,8.0,0
CCOC(=O)C(=CNc1ccccc1N1CCOCC1)C(=O)OCC,0,0,0,6.0,0
O=C(COc1ncnc2ccccc12)Nc1cc([N+](=O)[O-])ccc1F,0,0,0,0,-
C/C(=N\NS(=O)(=O)c1ccc(C)cc1)c1cc2ccccc2oc1=O,0,0,0,8.4,0
O=C(NC1CCN(Cc2ccccc2)CC1)c1ccccc1,0,0,0,8.2,0
Cc1cc(C)nc(-n2nc(C)cc2NC(=O)CN2CCC(C)CC2)n1,0,0,0,4.9,0
COc1nc(-c2ccncc2)nc2ccccc12,0,0,0,6.2,0
CCOc1cc(Br)ccc1S(=O)(=O)N1CCC(C(N)=O)CC1,0,0,0,0,-
COc1cccc(C(=O)N2CCOCC2)c1OC,0,0,0,0,-
CC1=C(C(=O)Nc2ccccc2)C(c2ccncc2)C(C#N)=C(SCC(=O)NC(C)C)N1 (configuration not stated),0,0,0,0,-
CC1CN(Cc2ccccc2)c2ccccc2NC1=S (configuration not stated),0,0,0,0.0,0
CCc1nc(N)c(C#N)c(-c2ccco2)c1C,0,0,0,7.1,0
O=C(Nc1cccc(Cl)c1)Nc1ccnc(-c2cccnc2)n1,0,0,0,11.1,0
SMILES,NTR1 agonist,Platelet DG rel,GRK2 inh,MIN6 prolif-1,MIN6 prolif-2
C[N+](C)(CC#Cc1ccccc1)CC(=O)c1ccc(Cl)cc1,0,0,0,0,-
Cc1c(NC(=O)C(C)OC(=O)CCc2c[nH]c3ccccc23)c(=O)n(-c2ccccc2)n1C (configuration not stated),0,0,0,11.9,0
Cc1ccc(CNC(=O)CCCCCNC(=O)N2CCn3c2nc2ccccc23)cc1,0,0,0,0,-
Cc1cccc(C)c1OCC(=O)Nn1c(COc2ccccc2)nc2ccccc2c1=O,0,0,0,18.7,0
CC(C)(C)N(NC(=O)OCc1ccccc1)C(=O)c1ccccc1Cl,0,0,0,0.0,0
O=C(CN1CCC(Cc2ccccc2)CC1)N1CCc2ccccc2C1,0,0,0,9.0,0
CCOc1ccccc1Nc1cc2n(c(=O)n1)CCc1cc(OC)c(OC)cc1-2,0,89.8,0,12.1,0
